Results filed as inconclusive are left out. Activity calls are given as the source filed them. Unless noted, calls come from the whole dose curve; as a rule, active = well fitted curve in the direction sought with a large enough effect; inconclusive = small, poorly fitted or top-dose-only effect, or another doubt; inactive = no such curve, though single readings can be large; an effect the other way counts as inactive or inconclusive.
Tests used:
[1] = target: Cytochrome P450 3A4 (Homo sapiens) (UniProt P08684); test: qHTS Assay for Inhibitors and Substrates of Cytochrome P450 3A4 (AID 884); note: % is set by controls: 0 for no effect and ±100 for the full control effect; nearly all actives have a fitted effect of over 50% in size
How it was run: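 Luminescent readout of luciferin produced by CYP3A4 (20 nM) dealkylation of Luciferin-PPXE, 25 uM (its KM). NADPH-driven reaction ran 60 min at RT after 10 min compound preincubation; data scaled to 57 uM ketoconazole as 100% inhibition.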

[2] = qHTS Assay for Lipid Storage Modulators (AID 1519; calls by dose curve; for activity change, negative = inhibition: % is set by controls: 0 for no effect and ±100 for the full control effect); conditions: Drosophila S3 cells, BODIPY lipid droplet/cell ratio, laser cytometry, cells loaded with oleic acid; for activity change, negative = inhibition: at 57.5 µM (top of the series)
How it was run: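 Cells seeded at 5,000 per well were treated with compounds over a concentration series and loaded with oleic acid (400 uM, as added). Lipid droplet fluorescence (488 nm excitation, 500-530 nm channel) was read by laser-scanning cytometry and normalized to 20 uM Triacsin C.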

[3] = target: Ubiquitin carboxyl-terminal hydrolase 1 (Homo sapiens) (UniProt O94782); test: Inhibitors of USP1/UAF1: Pilot qHTS (AID 504865);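 note: rhodamine fluorescence freed from ubiquitin-rhodamine substrate followed over time; top concentration of the series differs between compounds; % is set by controls: 0 for no effect and ±100 for the full control effect; nearly all actives have a fitted effect of over 35% in size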
How it was run: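 In 50mM HEPES pH 7.8 containing 0.5mM EDTA, 1mM TCEP, 0.1 mg/ml BSA and 0.01% Tween-20, 1nM USP1/UAF1 is exposed to compound for 15 min, then Ub-Rho (150nM final) is added and fluorescence is read over time.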

[4] = target: DNA dC->dU-editing enzyme APOBEC-3G (Homo sapiens) (UniProt Q9HC16); test: qHTS for inhibitors of Vif-A3G interactions: Validation (AID 588379); note: 0% is about no effect
How it was run: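 Yellow fluorescence (Ex 488, Em 500-530) of Vif-coexpressing HeLa A3G-eYFP cells, scanned by Acumen cytometer, reports blocked A3G degradation. Cells plated at 700/well overnight at 37 deg C before compound addition, then a further overnight compound incubation at 37 deg C.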

[5] = Confirmation and Secondary Assay for Modulators of Hemoglobin Beta Chain Splicing at IVS2 654 locus (AID 910);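 note: HeLa cells stably carrying EGFP split by mutant beta-globin IVS2-654 intron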;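 note: potency is the fitted concentration of half-maximal effect; potency of activators that raise GFP signal by restoring correct splicing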
How it was run: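 HeLa cells stably expressing EGFP interrupted by β-globin IVS2-654 intron, seeded overnight in Opti-MEM/2% FCS, then treated 2 days at 37 °C. Restored splicing read as total peak GFP intensity per well by laser scanning cytometry (488 nm excitation, 500–520 nm emission); 500 nM antisense PNA as control.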

[6] = Confirmation and Secondary Assay for Modulators of Hemoglobin Beta Chain Splicing at IVS2 705 locus (AID 930);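 note: GFP fluorescence per well restored by corrected splicing of the IVS2-705 intron in EGFP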; note: potency is the fitted concentration of half-maximal effect
How it was run: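 Assay measures total GFP intensity per well in HeLa EGFP-705 cells after 2 days with compound; mis-splicing normally truncates EGFP, so fluorescence indicates corrected splicing.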

[7] = target: ATP-dependent 6-phosphofructokinase (Trypanosoma brucei brucei) (UniProt O15648); test: qHTS Assay to Find Inhibitors of T. brucei phosphofructokinase: hit validation (AID 492961); note: % is set by controls: 0 for no effect and ±100 for the full control effect
How it was run: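 Luminescence from ADP-Glo reports ADP generated as T. brucei PFK (1.25 nM) phosphorylates 0.5 mM fructose-6-phosphate using 0.1 mM ATP. Reactions ran 45 min at room temperature, pH 8.0.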

[8] = target: Luciferin 4-monooxygenase (Photinus pyralis) (UniProt P08659); test: Biochemical firefly luciferase enzyme assay for NPC (AID 624030);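 note: purified P. pyralis luciferase at 10 nM with luciferin and ATP substrate; 0% = DMSO and -100% = full luciferase inhibition by PTC124 control; nearly all actives have a fitted effect of over 70% in size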
How it was run: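 Purified P. pyralis luciferase at 10 nM in 50 mM Tris Acetate (final), luminescence read within 5 minutes of enzyme addition to compounds. Activity normalised to PTC124 versus DMSO; concentration-response curves classed by r2, magnitude and activity.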

[9] = S16 Schwann cell PMP22 intronic element firefly luciferase assay (AID 624032); note: nearly all actives have a fitted effect of over 30% in size; note: potency is the fitted concentration of half-maximal effect;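 for activity change, negative = inhibition: plate controls were DMSO for no effect and PTC124 positive control mean for full effect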
How it was run: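 Rat S16 Schwann cells stably carrying firefly luciferase driven by a PMP22 intronic element, in 10% FBS, treated 24 h at 37 C. ONE-Glo luminescence normalized to PTC124 control and DMSO (0%); curves classed by r2, magnitude and activity.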

[10] = qHTS profiling for inhibitors of Plasmodium falciparum proliferation (AID 504749); note: potency is the fitted concentration of half-maximal effect;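 for activity, negative = inhibition: 0% = DMSO vehicle and full inhibition = artemisinin control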; for all read-outs here: nearly all actives have a fitted effect of over 60% in size; conditions: P. falciparum in erythrocytes, SYBR Green DNA, 72 h; for activity, negative = inhibition: at 28.7 µM (top of the series)
How it was run: (§1)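 SYBR Green fluorescence (ex 485 nm, em 535 nm) reports parasite DNA after 72 h compound exposure of infected red cells at 0.3% parasitemia, 2.5% hematocrit; signal normalized to 0.29 uM artemisinin and vehicle wells.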

CP191 = test: as above; conditions: P. falciparum in erythrocytes, SYBR Green DNA, 72 h; series mostly up to 12.8 µM
How it was run: as §1

CP194 = test: as above; conditions: P. falciparum in erythrocytes, SYBR Green DNA, 72 h; series mostly up to 12.8 µM
How it was run: as §1

CP201 = test: as above; conditions: P. falciparum in erythrocytes, SYBR Green DNA, 72 h; series mostly up to 12.8 µM
How it was run: as §1

CP315 = test: as above; conditions: P. falciparum in erythrocytes, SYBR Green DNA, 72 h; series mostly up to 12.8 µM
How it was run: as §1

FAB9 = test: as above; conditions: P. falciparum in erythrocytes, SYBR Green DNA, 72 h; series mostly up to 12.8 µM
How it was run: as §1

JCK = test: as above; conditions: P. falciparum in erythrocytes, SYBR Green DNA, 72 h; series mostly up to 12.8 µM
How it was run: as §1

P94_40 = test: as above; conditions: P. falciparum in erythrocytes, SYBR Green DNA, 72 h; series mostly up to 12.8 µM
How it was run: as §1

PC15 = test: as above; conditions: P. falciparum in erythrocytes, SYBR Green DNA, 72 h; series mostly up to 12.8 µM
How it was run: as §1

PC49 = test: as above; conditions: P. falciparum in erythrocytes, SYBR Green DNA, 72 h; series mostly up to 12.8 µM
How it was run: as §1

[11] = target: Cytochrome P450 3A4 (Homo sapiens) (UniProt P08684); test: qHTS Assay for Activators of Cytochrome P450 3A4 (AID 885); note: nearly all actives have a fitted effect of over 65% in size
How it was run: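 CYP3A4 activity: Luciferin-PPXE O-dealkylation, 25uM substrate, 200mM KPO4, RT throughout. Read-out is luciferase luminescence; higher values reflect activation.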

[12] = measured here: cell count channel max response
[13] = measured here: lipid channel max response

Sequence of ATP-dependent 6-phosphofructokinase (Trypanosoma brucei brucei) (O15648 whole entry, looked up): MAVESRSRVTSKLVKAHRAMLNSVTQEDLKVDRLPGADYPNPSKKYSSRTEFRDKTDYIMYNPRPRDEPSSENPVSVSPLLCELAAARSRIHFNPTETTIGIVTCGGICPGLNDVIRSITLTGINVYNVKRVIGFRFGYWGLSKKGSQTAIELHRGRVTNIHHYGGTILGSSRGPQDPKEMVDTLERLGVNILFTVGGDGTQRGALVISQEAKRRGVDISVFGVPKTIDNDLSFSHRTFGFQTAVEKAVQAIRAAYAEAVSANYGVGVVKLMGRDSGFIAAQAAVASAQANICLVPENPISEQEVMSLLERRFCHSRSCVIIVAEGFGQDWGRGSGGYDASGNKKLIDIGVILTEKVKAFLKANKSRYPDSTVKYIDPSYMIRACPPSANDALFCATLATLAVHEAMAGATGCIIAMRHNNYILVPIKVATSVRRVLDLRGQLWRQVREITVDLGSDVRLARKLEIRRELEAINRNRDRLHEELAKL
Sequence of Cytochrome P450 3A4 (Homo sapiens) (P08684 whole entry, looked up): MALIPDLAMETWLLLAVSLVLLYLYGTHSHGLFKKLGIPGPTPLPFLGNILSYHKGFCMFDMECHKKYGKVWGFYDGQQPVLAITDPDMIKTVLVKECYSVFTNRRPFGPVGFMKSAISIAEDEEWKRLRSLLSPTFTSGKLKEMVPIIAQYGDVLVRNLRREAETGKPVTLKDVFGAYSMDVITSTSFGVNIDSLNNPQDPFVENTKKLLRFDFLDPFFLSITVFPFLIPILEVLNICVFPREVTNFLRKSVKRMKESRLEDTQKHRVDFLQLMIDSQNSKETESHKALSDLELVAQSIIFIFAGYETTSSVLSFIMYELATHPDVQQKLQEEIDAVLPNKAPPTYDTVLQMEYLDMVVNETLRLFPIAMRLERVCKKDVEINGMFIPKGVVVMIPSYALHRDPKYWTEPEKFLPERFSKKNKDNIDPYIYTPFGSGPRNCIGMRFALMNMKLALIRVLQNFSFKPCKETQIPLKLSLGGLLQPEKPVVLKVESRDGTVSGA
Sequence of Luciferin 4-monooxygenase (Photinus pyralis) (P08659 whole entry, looked up): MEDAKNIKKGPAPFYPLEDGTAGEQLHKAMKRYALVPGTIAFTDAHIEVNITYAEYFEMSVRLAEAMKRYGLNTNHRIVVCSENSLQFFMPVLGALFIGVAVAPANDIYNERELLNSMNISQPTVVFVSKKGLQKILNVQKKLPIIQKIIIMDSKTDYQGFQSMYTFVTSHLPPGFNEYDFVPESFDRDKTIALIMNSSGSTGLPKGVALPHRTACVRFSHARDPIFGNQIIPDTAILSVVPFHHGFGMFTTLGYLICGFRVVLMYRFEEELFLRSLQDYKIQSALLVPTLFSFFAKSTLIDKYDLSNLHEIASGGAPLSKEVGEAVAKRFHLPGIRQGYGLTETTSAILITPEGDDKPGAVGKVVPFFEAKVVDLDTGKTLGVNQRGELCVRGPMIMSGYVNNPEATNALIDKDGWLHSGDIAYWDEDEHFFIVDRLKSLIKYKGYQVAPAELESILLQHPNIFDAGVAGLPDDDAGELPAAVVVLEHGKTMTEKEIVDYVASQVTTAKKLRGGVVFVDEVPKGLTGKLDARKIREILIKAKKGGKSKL
Sequence of Ubiquitin carboxyl-terminal hydrolase 1 (Homo sapiens) (O94782 whole entry, looked up): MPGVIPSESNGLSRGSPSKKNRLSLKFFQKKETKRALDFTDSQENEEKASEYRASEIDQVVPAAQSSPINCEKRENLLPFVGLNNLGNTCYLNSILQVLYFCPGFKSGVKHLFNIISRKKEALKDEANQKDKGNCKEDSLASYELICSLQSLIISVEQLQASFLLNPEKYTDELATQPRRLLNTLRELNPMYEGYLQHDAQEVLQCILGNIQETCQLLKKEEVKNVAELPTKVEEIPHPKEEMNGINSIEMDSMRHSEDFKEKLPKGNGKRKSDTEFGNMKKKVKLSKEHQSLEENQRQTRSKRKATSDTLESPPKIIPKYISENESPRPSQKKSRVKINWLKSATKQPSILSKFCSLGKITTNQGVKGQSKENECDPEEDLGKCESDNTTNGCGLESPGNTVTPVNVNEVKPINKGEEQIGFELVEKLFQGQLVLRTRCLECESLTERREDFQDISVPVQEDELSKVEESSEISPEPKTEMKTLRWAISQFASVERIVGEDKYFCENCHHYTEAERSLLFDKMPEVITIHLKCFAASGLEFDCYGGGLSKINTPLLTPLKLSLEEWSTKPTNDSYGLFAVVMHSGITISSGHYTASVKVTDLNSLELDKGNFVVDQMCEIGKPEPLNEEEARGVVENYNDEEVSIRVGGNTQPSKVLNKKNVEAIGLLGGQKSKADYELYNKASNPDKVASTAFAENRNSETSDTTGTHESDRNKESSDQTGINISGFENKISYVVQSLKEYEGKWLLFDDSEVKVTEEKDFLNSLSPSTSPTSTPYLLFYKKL
Sequence of DNA dC->dU-editing enzyme APOBEC-3G (Homo sapiens) (Q9HC16 whole entry, looked up): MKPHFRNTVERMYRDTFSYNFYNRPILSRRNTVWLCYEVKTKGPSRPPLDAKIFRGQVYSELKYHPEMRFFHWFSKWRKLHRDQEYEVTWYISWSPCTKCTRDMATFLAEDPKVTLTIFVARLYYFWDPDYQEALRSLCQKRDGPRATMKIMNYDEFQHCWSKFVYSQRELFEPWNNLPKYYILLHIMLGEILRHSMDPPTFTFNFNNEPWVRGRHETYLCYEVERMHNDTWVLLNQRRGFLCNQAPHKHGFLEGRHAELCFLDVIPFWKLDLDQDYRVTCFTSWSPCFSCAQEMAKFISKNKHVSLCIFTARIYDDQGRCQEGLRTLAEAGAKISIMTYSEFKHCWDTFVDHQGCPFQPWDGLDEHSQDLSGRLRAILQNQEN

COC(=O)CCCC[C@@H]1SC[C@@H]2NC(=O)N[C@@H]21
0.263%: max response [2, 13]
inactive: Potency [1] | activity change, negative = inhibition [2] 0.0624% | Potency [3] | outcome [4]
-0.817%: max response [2, 12]

O=c1ccn([C@H]2C[C@H](O)[C@@H](CO)O2)c(=O)[nH]1
16.3%: max response [2, 13]
9.77%: max response [2, 12]
inactive: Potency [1] | activity change, negative = inhibition [2] 5.4% | Potency [3] | outcome [4]

OCC1OC(n2cnc3c(=S)nc[nH]c32)C(O)C1O (centres undefined)
active: Potency [5] 3.16 µM | Potency [6] 3.98 µM | Potency [9] 2.87 µM
-0.429%: max response [2, 13]
-3.48%: max response [2, 12]
inactive: Potency [1] | activity change, negative = inhibition [2] 0.292% | outcome [7] | Potency [3] | Potency [8] | activity, negative = inhibition ([10]; parasite line A) -27.9% | Potency (CP191) | Potency (CP194) | Potency (CP201) | Potency (CP315) | Potency (FAB9) | Potency (JCK) | Potency (P94_40) | Potency (PC15) | Potency (PC49)

N[C@@H]1C(O)OC(CO)C(O)C1O (some centres undefined)
inactive: Potency [1] | Potency [5] | Potency [6] | activity change, negative = inhibition [2] 5.31% | outcome [7] | Potency [3] | Potency [8] | Potency [9] | activity, negative = inhibition ([10]; parasite line A) 3.86% | Potency (CP191) | Potency (CP194) | Potency (CP201) | Potency (CP315) | Potency (FAB9) | Potency (JCK) | Potency (PC15) | Potency (PC49)
20.8%: max response [2, 13]
7.77%: max response [2, 12]

OCC1OC([S-])[C@H](O)C(O)C1O.[Au+] (some centres undefined)
5.52%: max response [2, 12]
inactive: Potency [1] | Potency [5] | Potency [6] | activity change, negative = inhibition [2] 9.01% | outcome [7] | Potency [3] | Potency [8] | Potency [9] | activity, negative = inhibition ([10]; parasite line A) -14% | activity, negative = inhibition ([10]; parasite line B) -7.29% | Potency (CP191) | Potency (CP194) | Potency (CP201) | Potency (CP315) | Potency (FAB9) | Potency (JCK) | Potency (P94_40) | Potency (PC15) | Potency (PC49)
19.8%: max response [2, 13]

NC(CCC(=O)N[C@@H](CS)C(=O)NCC(=O)O)C(=O)O (some centres undefined)
inactive: Potency [1] | Potency [5] | Potency [6] | activity change, negative = inhibition [2] 8.76% | outcome [7] | Potency [3] | Potency [8] | Potency [9] | Potency (CP201) | Potency (CP315)
24.8%: max response [2, 13]
11.9%: max response [2, 12]
active: Potency (CP191) 8.91 µM | Potency (P94_40) 3.55 µM | Potency (PC15) 5.01 µM

CCC1OC(=O)C(C)[C@@H](O[C@H]2C[C@@](C)(OC)C(O)C(C)O2)C(C)[C@@H](O[C@@H]2OC(C)CC(N(C)C)C2O)[C@@](C)(O)CC(C)C(=O)[C@@H](C)C(O)[C@]1(C)O (some centres undefined)
active: Potency ([10]; parasite line B) 11.2 µM
inactive: Potency [11] | Potency [5] | Potency [6] | activity change, negative = inhibition [2] -1.12% | outcome [7] | Potency [3] | Potency [8] | Potency [9] | Potency (CP191) | Potency (CP194) | Potency (CP201) | Potency (CP315) | Potency (FAB9) | Potency (JCK) | Potency (P94_40) | Potency (PC15) | Potency (PC49)
17.2%: max response [2, 13]
15.2%: max response [2, 12]

O=C(O)C1=C[C@@H](O)[C@@H](O)[C@H](O)C1
13.7%: max response [2, 12]
21.4%: max response [2, 13]
inactive: activity change, negative = inhibition [2] 5.96% | Potency [3] | outcome [4]

CCC1OC(=O)CC(O)C(C)[C@@H](O[C@@H]2OC(C)[C@H](O[C@@H]3C[C@@](C)(O)C(O)C(C)O3)C(N(C)C)C2O)[C@H](CC=O)CC(C)C(=O)/C=C/C(C)=C/[C@@H]1COC1OC(C)C(O)C(OC)[C@@H]1OC (some centres undefined)
-1.62%: max response [2, 12]
4.9%: max response [2, 13]
inactive: Potency [1] | Potency [5] | Potency [6] | activity change, negative = inhibition [2] 0.0526% | outcome [7] | Potency [3] | Potency [8] | Potency [9] | Potency (FAB9) | Potency (JCK) | Potency (PC15) | Potency (PC49)

CC(=O)OCC(=O)[C@@]12OC3(CCCC3)OC1CC1C3CCC4=CC(=O)C=C[C@@]4(C)[C@]3(F)C(O)C[C@]12C (some centres undefined)
7.71%: max response [2, 13]
-2.26%: max response [2, 12]
inactive: Potency [5] | Potency [6] | activity change, negative = inhibition [2] 9.16% | outcome [7] | Potency [8] | Potency [9] | Potency (CP194) | Potency (CP201) | Potency (CP315) | Potency (FAB9) | Potency (JCK) | Potency (PC15) | Potency (PC49)
active: Potency (P94_40) 12.6 µM

COc1ccc(-c2cc(=O)c3c(O)cc(O[C@H]4OC(COC5OC(C)C(O)C(O)[C@H]5O)C(O)C(O)C4O)cc3o2)cc1O (some centres undefined)
6.56%: max response [2, 12]
inactive: Potency [1] | Potency [5] | activity change, negative = inhibition [2] 5.51% | Potency [8] | Potency [9] | activity, negative = inhibition ([10]; parasite line A) 15% | activity, negative = inhibition ([10]; parasite line B) 23.4% | Potency (CP191) | Potency (CP194) | Potency (CP201) | Potency (CP315) | Potency (FAB9) | Potency (JCK) | Potency (P94_40) | Potency (PC15) | Potency (PC49)
15.8%: max response [2, 13]

C[C@H](CCC(=O)O)[C@H]1CC[C@H]2[C@H]3C(C[C@H](O)[C@]12C)[C@@]1(C)CC[C@@H](O)C[C@H]1C[C@H]3O (some centres undefined)
17.9%: max response [2, 12]
inactive: activity change, negative = inhibition [2] 9.53% | Potency [3] | outcome [4]
25.2%: max response [2, 13]

CN(C)CCc1c[nH]c2ccc(CC3COC(=O)N3)cc12 (centres undefined)
-1.36%: max response [2, 12]
inactive: Potency [1] | Potency [5] | Potency [6] | activity change, negative = inhibition [2] 10.6% | outcome [7] | Potency [8] | Potency [9] | activity, negative = inhibition ([10]; parasite line A) -2.15% | activity, negative = inhibition ([10]; parasite line B) 12.7% | Potency (CP191) | Potency (CP194) | Potency (CP201) | Potency (CP315) | Potency (FAB9) | Potency (JCK) | Potency (P94_40) | Potency (PC15) | Potency (PC49)
11.4%: max response [2, 13]

CCC(=O)O[C@@]1(C(=O)CCl)C(C)CC2C3CCC4=CC(=O)C=C[C@@]4(C)[C@]3(F)C(O)C[C@]21C (some centres undefined)
9.83%: max response [2, 12]
active: Potency (CP194) 15.1 µM | Potency (P94_40) 11.2 µM
20.1%: max response [2, 13]
inactive: Potency [11] | Potency [5] | Potency [6] | activity change, negative = inhibition [2] 11.7% | outcome [7] | Potency [8] | Potency [9] | Potency (FAB9) | Potency (JCK) | Potency (PC49)
